Compound activity deposited in PubChem by Broad Institute.
IDE exosite FP = exo-site inhibitors of human insulin-degrading enzyme; P14735; purified IDE, FL-6b probe fluorescence polarization; stronger effect = lower value; z-score at 20 µM; 6.3% of 17,000 active;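 active means z-score of -3 or lower, meaning strong loss of probe binding signal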;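 further: His-tagged human IDE residues 42-1019 made in E. coli with 30 nM FL-6b probe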
Target sequence (P14735 42-1019 limits assumed): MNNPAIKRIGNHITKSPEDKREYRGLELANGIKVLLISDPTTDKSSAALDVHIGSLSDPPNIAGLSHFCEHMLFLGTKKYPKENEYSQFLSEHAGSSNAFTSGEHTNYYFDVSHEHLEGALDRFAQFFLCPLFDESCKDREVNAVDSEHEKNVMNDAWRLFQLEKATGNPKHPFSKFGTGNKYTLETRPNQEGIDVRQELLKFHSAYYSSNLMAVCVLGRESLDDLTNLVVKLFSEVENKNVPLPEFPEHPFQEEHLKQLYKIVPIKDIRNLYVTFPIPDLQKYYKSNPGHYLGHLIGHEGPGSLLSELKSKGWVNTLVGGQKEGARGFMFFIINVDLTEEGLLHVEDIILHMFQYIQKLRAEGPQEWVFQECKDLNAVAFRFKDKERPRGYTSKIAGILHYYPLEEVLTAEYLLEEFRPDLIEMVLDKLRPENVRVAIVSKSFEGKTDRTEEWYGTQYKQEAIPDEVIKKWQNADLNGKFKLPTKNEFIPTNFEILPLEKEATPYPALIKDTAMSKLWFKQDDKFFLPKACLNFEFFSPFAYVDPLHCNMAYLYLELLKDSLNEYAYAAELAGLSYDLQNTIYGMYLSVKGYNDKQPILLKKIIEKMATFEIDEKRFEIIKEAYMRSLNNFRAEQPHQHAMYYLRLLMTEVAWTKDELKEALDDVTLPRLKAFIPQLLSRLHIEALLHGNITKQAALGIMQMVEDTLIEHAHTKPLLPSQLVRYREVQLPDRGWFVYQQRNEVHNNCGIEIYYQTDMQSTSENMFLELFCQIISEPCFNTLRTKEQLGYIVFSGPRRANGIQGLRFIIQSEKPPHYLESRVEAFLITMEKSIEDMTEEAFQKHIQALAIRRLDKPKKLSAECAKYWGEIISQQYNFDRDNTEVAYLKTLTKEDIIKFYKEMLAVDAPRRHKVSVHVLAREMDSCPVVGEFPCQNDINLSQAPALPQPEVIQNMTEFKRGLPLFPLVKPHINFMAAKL
* hit, by the source's call; ! = a repeat was not active. This is one part of a sample in which hits are shown more often than they occur.

SMILES | IDE exosite FP
O=C(NC1CCCC1)N1CC(=O)N2[C@H](CO)[C@H](c3ccc(-c4ccccc4)cc3)[C@@H]2C1 | -5.7*
COCC#Cc1ccc([C@@H]2[C@@H](CO)N3CCCCN(S(=O)(=O)c4ccccc4C)C[C@H]23)cc1 | 1.7
COCC(=O)N1CCCCN2[C@H](CO)[C@H](c3ccc(-c4ccc(F)cc4)cc3)[C@@H]2C1 | -2.1
O=C(c1ccncc1)N1CCCCN2[C@H](C1)[C@H](c1ccc(-c3ccccc3)cc1)[C@@H]2CO | 1.9
CN(C[C@@H]1[C@@H](c2ccccc2)[C@H](CO)N1C(=O)c1ccccc1)C(=O)C1CC1 | 3.7
Cn1cnc(S(=O)(=O)N2CCCCN3[C@H](CO)[C@@H](c4ccc(-c5ccccc5)cc4)[C@@H]3C2)c1 | -9.4*
COc1ccc2c3c([nH]c2c1)[C@@H](CO)N(S(C)(=O)=O)CC31CN(C(=O)Cc2cccnc2)C1 | 0.033
COC(=O)C[C@H]1CC[C@@H]2[C@@H](COc3ccc(NC(=O)Nc4cccc(C#N)c4)cc3C(=O)N2C)O1 | -0.71
O=C1CN(S(=O)(=O)Cc2ccccc2)C[C@H]2[C@@H](c3ccc(C#CC4CC4)cc3)[C@H](CO)N12 | 0.85
Cc1cccc(-c2ccc([C@@H]3[C@@H](CO)N4C(=O)CN(C(=O)c5ccccc5)C[C@H]34)cc2)c1 | -1.4
CO[C@H]1CN(C)C(=O)c2cc(NC(=O)Nc3cccc(Cl)c3)ccc2OC[C@@H](C)N(C(=O)Nc2c(C)noc2C)C[C@@H]1C | 1.4
O=C(NC1CCCC1)N1[C@@H]2CNC[C@H]1C2c1ccc(-c2cccnc2)cc1 (stereo not given in full) | -0.49
C/C=C/c1ccc([C@H]2[C@H]3CN(C(=O)Nc4ccccc4F)CCCCN3[C@H]2CO)cc1 | 1.9
O=C(C1CCCCC1)N1CC(=O)N2[C@H](CO)[C@@H](c3ccc(C#Cc4cccc(F)c4)cc3)[C@H]2C1 | -0.72
N#C[C@H]1N[C@H](CO)[C@@H]1c1ccc(C#Cc2cccnc2)cc1 | 2.8
CC(=O)N(C[C@@H]1N[C@@H](CO)[C@H]1c1ccc(-c2ccccc2)cc1)C(C)C | 3.9
COc1ccc(-c2ccc([C@H]3[C@@H](CO)N4CCCCN(S(=O)(=O)c5cccs5)C[C@@H]34)cc2)cc1 | 4.4
O=C1CNC[C@@H]2[C@@H](c3ccc(-c4ccccc4F)cc3)[C@@H](CO)N12 | -2.8
Cc1cccc(S(=O)(=O)N2[C@@H]3CNC[C@H]2C3c2ccc(-c3ccccc3C)cc2)c1 (stereo not given in full) | -4*
COCCNC(=O)C[C@H]1CC[C@H]2[C@@H](COC[C@@H](O)CN2S(=O)(=O)c2ccccc2F)O1 | -0.22
O=C(c1ccccc1)N1CC(=O)N2[C@H](C1)[C@@H](c1ccc(C#Cc3ccccc3)cc1)[C@@H]2CO | 0.44
O=C1N[C@H](c2ccccc2)COCc2cnnn2CC[C@H]1Cc1ccc(C(F)(F)F)cc1 | 0.1
CC(=O)N1CCCCN2[C@@H](CO)[C@@H](c3ccc(-c4ccc(C)cc4)cc3)[C@@H]2C1 | 1.1
CO[C@@H]1CC[C@H]2CCOc3c(C#N)cccc3C(=O)N(C)C[C@@H](c3ccccc3)CC(=O)N(C)C[C@@H]1O2 | 0.9
O=C(C[C@@H]1CC[C@H]2[C@@H](COC[C@H](O)CN2S(=O)(=O)c2cccc(F)c2)O1)NCc1ccncn1 | -0.57
SMILES | IDE exosite FP
OC[C@H]1[C@H](c2ccc(Br)cc2)[C@@H]2CN(Cc3cncnc3)CCCCN12 | 2.8
COCC(=O)NC[C@H]1[C@@H](c2ccc(C3=CCCC3)cc2)[C@H](CO)N1C(=O)C1CC1 | 5.7
O=C(C1CCOCC1)N1CC(=O)N2[C@H](CO)[C@H](c3ccc(Br)cc3)[C@@H]2C1 | -0.28
C[C@@H]1CN([C@H](C)CO)C(=O)c2cc(/C=C/c3ccccc3)cnc2O[C@H]1CN(C)S(=O)(=O)c1ccccc1F | -4.6*
C/C=C/c1ccc([C@H]2[C@H](CO)N3C(=O)CN(C(=O)c4ccc(F)cc4)C[C@@H]23)cc1 | 2.4
COc1ccccc1-c1ccc([C@@H]2[C@@H](C#N)N(C(=O)CN(C)C)[C@H]2CO)cc1 | -12*
O=C(c1ccc(F)cc1)N1CC(=O)N2[C@H](C1)[C@@H](c1ccc(-c3ccccc3F)cc1)[C@@H]2CO | 3.9
C/C=C/c1ccc([C@@H]2[C@@H](C#N)N(c3ncc(CC)s3)[C@@H]2CO)cc1 | 4.7
COc1ccccc1-c1ccc([C@H]2[C@@H](CO)N3CCCCN(Cc4ccncc4)C[C@@H]23)cc1 | -4.6*
Cc1noc(C)c1S(=O)(=O)Nc1ccc2c(c1)CC(=O)N([C@@H](C)CO)C[C@@H](C)[C@@H](CN(C)Cc1ccc(Oc3ccccc3)cc1)O2 | 0.55
CCCC#Cc1ccc([C@H]2[C@@H](CO)N3C(=O)CN(C(=O)NC4CCCC4)C[C@H]23)cc1 | 1.9
C[C@H](O)C#Cc1ccc([C@@H]2[C@@H](CO)N3CCCCN(C(=O)c4ccncc4)C[C@H]23)cc1 | 2.4
O=C(NC[C@H]1N[C@@H](CO)[C@H]1c1ccc(-c2ccccc2)cc1)c1ccccc1F | 1.1
CN(C)CC#Cc1ccc([C@@H]2[C@@H](CO)N3CCCCN(C(=O)NC4CCCC4)C[C@@H]23)cc1 | 4.4
COc1ccc(NC(=O)N2CCCCN3[C@@H](CO)[C@@H](c4ccc(C#Cc5ccccn5)cc4)[C@@H]3C2)cc1 | 0.34
O=C(C[C@@H]1C[C@H]2c3cc(NC(=O)NC4CCCC4)ccc3O[C@H]2[C@H](CO)O1)NCc1ccccc1F | 0
CCCC#Cc1ccc([C@@H]2[C@@H](CO)N3CCCCN(S(C)(=O)=O)C[C@H]23)cc1 | 2.2
O=C(Nc1ccc2c(c1)[C@@H]1C[C@H](CC(=O)N3CCCCC3)O[C@H](CO)[C@@H]1O2)NC1CCCCC1 | 0.99
C[C@H]1CCCCO[C@@H](CN(C)CC2CC2)[C@@H](C)CN([C@@H](C)CO)C(=O)c2cc(NC(=O)c3ccccc3)ccc2O1 | -1
COc1ccc(NC(=O)N2[C@@H]3CNC[C@H]2C3c2ccc(-c3ccccc3C)cc2)cc1 (stereo not given in full) | -4.6*
O=C(NC1CCCC1)N1CCCCN2[C@@H](CO)[C@@H](c3ccc(/C=C/c4ccccc4)cc3)[C@@H]2C1 | -8.4*
N#C[C@@H]1[C@@H](c2ccc(C#Cc3ccc(F)cc3)cc2)[C@H](CO)N1C(=O)C1CCCC1 | 5.4
O=C(C[C@@H]1CC[C@@H]2[C@H](COC[C@H](O)CN2Cc2ccc3c(c2)OCO3)O1)N1CCCCC1 | 0.88
O=C(CC1CC1)N1CC2(C1)[C@H](c1ccccc1)[C@@H](CO)N2Cc1ccccn1 | 1.4
O=C(CN1CCOCC1)N1CCCCN2[C@H](CO)[C@H](c3ccc(-c4ccccc4)cc3)[C@H]2C1 | -2.1
SMILES | IDE exosite FP
COCC(=O)NC[C@H]1[C@H](c2ccc(-c3ccccc3)cc2)[C@@H](CO)N1C(C)=O | 2
COc1ccc(S(=O)(=O)N2[C@@H]3CNC[C@H]2C3c2ccc(-c3ccccc3OC)cc2)cc1 (stereo not given in full) | -3.6*!
CCS(=O)(=O)N1CCCCN2[C@@H](CO)[C@@H](c3ccc(-c4ccccc4F)cc3)[C@@H]2C1 | -6.5*
CN1C[C@@H](O)COC[C@@H]2O[C@H](CC(=O)NC3CCCC3)CC[C@H]21 | 1.1
C/C=C/c1ccc([C@@H]2[C@@H](CO)N3C(=O)CN(S(=O)(=O)c4ccccc4)C[C@H]23)cc1 | -0.13
COc1cccc(-c2cn(CC[C@H]3CC[C@@H](NS(=O)(=O)c4ccccc4Cl)[C@@H](CO)O3)nn2)c1 | 0.32
